From PubChem BioAssay
“And” between values parts separate entries of the source, which are not always exact repeats. Identical values can stand only once. The source made the active and inactive calls. How the calls were made is not given here.

Assay: kinase inhibitors against Plasmodium liver-stage infection, cell-based, known kinase inhibitor set, luminescence, hepatoma host viability (AID 624392);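 further: infected cells incubated roughly two days before readout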
Settings: Plasmodium liver stage in hepatoma cells, luciferase luminescence, concentration not given here; liver cell % of control: measured here: host liver cell viability; parasite % of control: stronger effect = lower value

SMILES | liver cell % of control | parasite % of control
O=C(Nc1cccc(-c2csc(Nc3ccc(Cl)cc3)n2)c1)c1ccccc1 | 90.9% | 112% (inactive)
CCN1CCN(Cc2ccc(NC(=O)c3cc(NC(=O)c4cc(C)on4)cc(OC)c3)cc2C(F)(F)F)CC1 | 99.3% | 92.3% (inactive)
O=C(Nc1ccc(-c2csc(Nc3ccc(Cl)cc3)n2)cc1)c1cc([N+](=O)[O-])cc(C(F)(F)F)c1 | 106% | 97.2% (inactive)
Cc1c[nH]c(C=C2C(=O)Nc3ccccc32)c1CCC(=O)O | 85.5% and 92.1% and 99.1% | 58.7% (inactive) and 47.8% (inactive) and 49.4% (inactive)
CCN1CCN(Cc2ccc(NC(=O)c3cc(NC(=O)N4CCNC4=O)cc(OC)c3)cc2C(F)(F)F)CC1 | 96.3% | 12.4% (active)
COc1cc(NC(=O)c2cc3cccc(OC)c3o2)cc(C(=O)Nc2cccc(C(F)(F)F)c2)c1 | 95.6% | 62.8% (inactive)
NS(=O)(=O)c1ccc(-c2ccc(C=C3C(=O)c4ccccc4C3=O)o2)cc1 | 102% | 96.4% (inactive)
CCN1CCN(Cc2ccc(NC(=O)c3cc(NC(=O)c4cnnc5ccccc45)cc(OC)c3)cc2C(F)(F)F)CC1 | 94.5% | 85.8% (inactive)
O=C(Nc1cccc(-c2csc(Nc3cccc(C(F)(F)F)c3)n2)c1)c1cc([N+](=O)[O-])cc(C(F)(F)F)c1 | 98.5% | 79.7% (inactive)
C=CC(=O)Nc1cccc(Nc2ccnc(Nc3ccc(N4CCN(C)CC4)cc3)n2)c1 | 92.9% | 184% (inactive)
C=CC(=O)Nc1ccc(Nc2ccnc(Nc3ccc(N4CCN(C)CC4)cc3)n2)cc1 | 105% | 124% (inactive)
CC(C)n1cnc2c(Nc3ccc(F)c(Cl)c3)nc(NCCO)nc21 | 96.9% | 107% (inactive)
Cc1cn(-c2cc(C(=O)Nc3ccc(C)c(NC(=O)C(=O)c4c[nH]c5ccccc45)c3)cc(C(F)(F)F)c2)cn1 | 95.9% | 102% (inactive)
CCC(CO)Nc1nc(Nc2cccc(Cl)c2)c2ncn(C(C)C)c2n1 (stereo unspecified) | 90.3% | 477% (inactive)
COc1cc(C(=O)NC2CCN(C)CC2)ccc1Nc1ncc2c(n1)N(C1CCCCC1)CCC(=O)N2C | 81.9% | 520% (inactive)
COc1ccc(CNc2nc(NCc3ccc(OC)cc3)c3[nH]cnc3n2)cc1 | 92.9% | 590% (inactive)
O=c1[nH]c2ccccc2c2ncnc(Nc3ccc(OC(F)(F)F)cc3)c12 | 101% | 119% (inactive)
CC(C)n1cnc2c(Nc3cccc(F)c3)nc(NCCO)nc21 | 95.1% | 135% (inactive)
Cc1ccc(C(=O)Nc2cccc(C(F)(F)F)c2)cc1NC(=O)c1nccnc1N | 95% | 83.1% (inactive)
CCN1CCN(Cc2ccc(NC(=O)c3ccc(C)c(NC(=O)c4cccc5[nH]ccc45)c3)cc2C(F)(F)F)CC1 | 103% | 99.7% (inactive)

SMILES | liver cell % of control | parasite % of control
Cc1ccc(C(=O)Nc2cccc(C(F)(F)F)c2)cc1Nc1cnccn1 | 98.3% | 23.7% (inactive)
CCN1CCN(Cc2ccc(NC(=O)c3ccc(C)c(NC(=O)c4ccno4)c3)cc2C(F)(F)F)CC1 | 100% | 100% (inactive)
C=CC(=O)Nc1cccc(N2C(=O)N(c3cc(OC)cc(OC)c3)Cc3cnc(NCCCCN(CC)CC)nc32)c1 | 102% | 107% (inactive)
C=CC(=O)Nc1cccc(CN2C(=O)N(c3cc(OC)cc(OC)c3)Cc3cnc(NCCCCN(CC)CC)nc32)c1 | 102% | 70.3% (active)
CC(C)CC(CO)Nc1nc(Nc2cccc(Cl)c2)c2ncn(C(C)C)c2n1 (stereo unspecified) | 102% | 148% (inactive)
CC(C)n1cnc2c(N(C)c3cccc(Cl)c3)nc(N(CCO)CCO)nc21 | 93.8% | 100% (inactive)
O=C(Nc1ccc(-c2csc(Nc3cccc(C(F)(F)F)c3)n2)cc1)c1cc([N+](=O)[O-])cc(C(F)(F)F)c1 | 101% | 70% (inactive)
C=CC(=O)Nc1cccc(N(C)c2ccnc(Nc3ccc(N4CCN(C)CC4)cc3)n2)c1 | 95.1% | 6.04% (inactive)
CCN1CCN(Cc2ccc(NC(=O)c3cc(NC(=O)c4ccno4)cc(OC)c3)cc2C(F)(F)F)CC1 | 99.7% | 75.7% (inactive)
CN(C)CCCNc1ccc(-c2cc(Nc3cccc(Cl)c3)ncn2)cn1 | 94.9% | 108% (inactive)
C=CC(=O)Nc1cccc(Oc2ncnc3[nH]cc(-c4cnc5ccccc5c4)c23)c1 | 100% | 112% (inactive)
Cc1cc(C(=O)Nc2cc(Nc3ccc4c(C=Cc5ccccn5)n[nH]c4c3)ccc2F)n(C)n1 | 75.4% and 84.5% and 95.8% | 17.4% (inactive) and 18.3% (inactive) and 40.1% (inactive)
CCN1CCN(Cc2ccc(NC(=O)c3cc(NC(=O)C(=O)c4c[nH]c5ccccc45)cc(OC)c3)cc2C(F)(F)F)CC1 | 92.9% | 85.7% (inactive)
CC(C)n1cnc2c(Nc3cccc(Cl)c3)nc(N(CCO)CCCO)nc21 | 81.2% | 381% (inactive)
CCN1C(=O)CCN(C2CCCC2)c2nc(Nc3ccc(C(=O)NC4CCN(C)CC4)cc3OC)ncc21 | 91.7% | 362% (inactive)
Cn1cc(C=C2C(=O)Nc3cccnc32)c2ccccc21 | 314% and 107% and 104% | 4.91% (inactive) and 51.8% (inactive) and 41.5% (inactive)
CCN1CCN(Cc2ccc(NC(=O)c3cc(NC(=O)C4=NN(c5ccccc5)C(=O)C4)cc(OC)c3)cc2C(F)(F)F)CC1 | 100% | 110% (inactive)
O=C(Nc1ccc(-c2csc(Nc3ccc(Cl)cc3)n2)cc1)c1cccc(C(F)(F)F)c1 | 104% | 88% (inactive)
Cc1ccc(C(=O)Nc2cccc(C(F)(F)F)c2)cc1NC(=O)c1csc(-c2ccncc2)n1 | 91.8% | 76.3% (inactive)
CC(C)C(CO)Nc1nc(Nc2ccc(C(=O)O)c(Cl)c2)c2ncn(C(C)C)c2n1 (stereo unspecified) | 52.3% and 72.3% | 13.7% (inactive) and 48.9% (inactive) and 114% (inactive)

SMILES | liver cell % of control | parasite % of control
O=C1NC(=O)C(=Cc2ccc(-c3ccc(S(=O)(=O)N4CCNCC4)cc3)o2)C(=O)N1 | 94.8% | 303% (inactive)
CCN1CCN(Cc2ccc(NC(=O)c3ccc(C)c(NC(=O)N4CCNC4=O)c3)cc2C(F)(F)F)CC1 | 93% | 163% (inactive)
CCN1CCN(Cc2ccc(NC(=O)c3cc(NC(=O)c4cnn(-c5ccccc5)c4N)cc(OC)c3)cc2C(F)(F)F)CC1 | 109% | 130% (inactive)
CS(=O)(=O)Nc1ccc(-c2cc(C=C3SC(N)=NC3=O)c[nH]c2=O)cc1 | 97.7% | 127% (inactive)
NC1CCC(Nc2nc(Nc3ccc(S(=O)(=O)N4CCCCC4)cc3)c3ncn(-c4ccccc4)c3n2)CC1 (stereo unspecified) | 103% | 336% (inactive)
OCCCNc1nccc(-c2cc(Nc3cccc(Cl)c3)ncn2)n1 | 81.8% | 176% (inactive)
CC(C)n1cnc2c(Nc3ccc(C(=O)O)cc3)nc(Cl)nc21 | 88.9% | 123% (inactive)
Cc1ccc(-c2c(C(=O)CCl)n(CCO)c3ncnc(N)c23)cc1 | 90.7% | 86.5% (inactive)
CC(C)C(CO)Nc1nc(NCc2ccc(S(N)(=O)=O)cc2)c2ncn(C(C)C)c2n1 (stereo unspecified) | 95.4% | 647% (inactive)
CC(C)C(CO)N(Cc1cccc(F)c1)c1nc(Nc2cccc(Cl)c2)c2ncn(C(C)C)c2n1 (stereo unspecified) | 91.9% | 62.1% (inactive)
COc1cc(NC(=O)N2CCNC2=O)cc(C(=O)Nc2cccc(C(F)(F)F)c2)c1 | 104% | 223% (inactive)
NC1=NC(=O)C(=Cc2ccc(-c3ccc(Cl)cc3)o2)S1 | 97.6% | 73.1% (inactive)
C=CC(=O)N1CCN(Cc2ccc(C(=O)Nc3ncc(Sc4cc(C(=O)N5CCN(C(C)=O)CC5)c(OC)cc4C)s3)cc2)CC1 | 92.4% | 597% (inactive)
Cc1ccc(C(=O)Nc2cccc(C(F)(F)F)c2)cc1Nc1cncnc1 | 102% | 53.6% (inactive)
CCN1CCN(Cc2ccc(NC(=O)c3ccc(C)c(NC(=O)c4cccc(-c5cn[nH]c(=O)c5)c4)c3)cc2C(F)(F)F)CC1 | 103% | 55.8% (inactive)
COc1cc(C(=O)N2CCC(N3CCCCC3)CC2)ccc1Nc1nnc(Cl)c(Nc2ccccc2S(C)(=O)=O)n1 | 97.3% | 118% (inactive)
Cc1cn(-c2cc(C(=O)Nc3ccc(C)c(NC(=O)N4CCNC4=O)c3)cc(C(F)(F)F)c2)cn1 | 98.1% | 72.3% (inactive)
CC(=O)Nc1ccc(C(C)C(=O)Nc2ncc(C(C)C)s2)cc1 (stereo unspecified) | 53.4% and 52.2% and 52.5% | 136% (inactive) and 128% (inactive) and 133% (inactive)
